Results published in PubChem BioAssay (Tox21).
Several values for one entry are separate records, joined by “and”; a condition that tells them apart may be missing. Equal entries are not always repeated. Inconclusive results are not listed. A call without a number means that no potency is given here. The source holds several records for some structures; these can differ, active in one and inactive in another. Activity calls are given as the source filed them. Unless noted, calls follow the shape of the dose curve; as a rule, active = well fitted curve in the direction sought with a large enough effect in the repeat runs; inconclusive = weak or mixed curves; inactive = no such curve, though single readings can be large; an effect the other way counts as inactive or inconclusive.

Tests used:
[1] = qHTS assay to identify small molecule agonists of the estrogen receptor alpha (ER-alpha) signaling pathway in the presence of an antagonist - cell viability counter screen (AID 1259386);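 also: cells exposed to compounds for 22 h at 37 °C before the viability read; nearly all actives have a fitted effect of over 30% in size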; also: potency is read from the fitted curve at half-maximal effect
Summary of the method: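 Viability counter screen using VM7Luc4E2 (full-length ER-alpha, four ERE-luciferase). The cells were treated with compounds alongside ICI-182,780 10.0nM for 22hr, and live-cell protease fluorescence was quantified with CellTiter-Fluor.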

[2] = target: Progesterone receptor (Homo sapiens) (UniProt P06401); test: qHTS assay to identify small molecule agonists of the progesterone receptor (PR) signaling pathway (AID 1346784; calls by dose curve; also: nearly all actives have a fitted effect of over 30% in size)
Chain of Progesterone receptor (Homo sapiens) (P06401 whole entry, looked up): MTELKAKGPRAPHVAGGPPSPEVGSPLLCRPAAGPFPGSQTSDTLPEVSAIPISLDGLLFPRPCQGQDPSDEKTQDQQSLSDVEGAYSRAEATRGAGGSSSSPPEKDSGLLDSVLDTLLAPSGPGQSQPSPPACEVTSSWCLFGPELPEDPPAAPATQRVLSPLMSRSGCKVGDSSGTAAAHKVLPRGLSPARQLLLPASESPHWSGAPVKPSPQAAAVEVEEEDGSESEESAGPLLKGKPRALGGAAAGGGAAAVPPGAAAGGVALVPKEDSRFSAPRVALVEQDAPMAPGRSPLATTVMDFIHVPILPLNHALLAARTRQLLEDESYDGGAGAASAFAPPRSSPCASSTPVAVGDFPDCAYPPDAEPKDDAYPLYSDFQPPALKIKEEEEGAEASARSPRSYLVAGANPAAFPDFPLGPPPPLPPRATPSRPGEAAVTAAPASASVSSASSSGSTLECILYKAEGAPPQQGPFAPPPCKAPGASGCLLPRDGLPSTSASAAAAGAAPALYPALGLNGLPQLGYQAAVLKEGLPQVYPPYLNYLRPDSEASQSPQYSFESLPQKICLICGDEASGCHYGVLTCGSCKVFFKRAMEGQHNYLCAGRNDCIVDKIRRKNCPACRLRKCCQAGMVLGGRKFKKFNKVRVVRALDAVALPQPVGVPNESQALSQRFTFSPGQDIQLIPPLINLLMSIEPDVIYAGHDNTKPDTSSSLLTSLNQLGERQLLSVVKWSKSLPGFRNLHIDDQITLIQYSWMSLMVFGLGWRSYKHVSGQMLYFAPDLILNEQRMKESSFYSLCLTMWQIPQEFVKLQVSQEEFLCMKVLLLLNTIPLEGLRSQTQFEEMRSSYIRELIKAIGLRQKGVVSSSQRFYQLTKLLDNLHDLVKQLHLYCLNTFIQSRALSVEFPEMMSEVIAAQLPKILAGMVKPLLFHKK
Summary of the method: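 Cells (PR-UAS-bla HEK 293T, GripTite) were plated in assay medium containing 2% charcoal-stripped FBS and incubated 6 hr. Test compounds in DMSO were added for 16 hr at 37C. FRET substrate was then loaded for 2 hr at room temperature before fluorescence reading.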

[3] = target: Progesterone receptor (Homo sapiens) (UniProt P06401); test: qHTS assay to identify small molecule antagonists of the progesterone receptor (PR) signaling pathway (AID 1346795; active = well fitted inhibition curve with a large enough effect in the signal ratio in the repeat runs, not every such curve was filed as active; the % refers to the signal ratio)
Summary of the method: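 Antagonist mode: compounds tested against 1 nM (final) promegestone stimulation in HEK293T cells expressing PR-UAS-bla reporter, 16 hr at 37C, 5% CO2; beta-lactamase activity detected via B/G FRET substrate after 2 hr at room temperature.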

[4] = qHTS assay to identify small molecule antagonists of the progesterone receptor (PR) signaling pathway - cell viability counter screen (AID 1346798); also: series mostly up to about 92 µM; nearly all actives have a fitted effect of over 50% in size
Summary of the method: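 Counter screen for cytotoxicity: viability of PR-UAS-bla HEK293T cells was measured with CellTiter-Glo luminescence following 16 hr compound exposure in the presence of R5020.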

[5] = qHTS assay to identify small molecule agonists of the progesterone receptor (PR) signaling pathway - cell viability counter screen (AID 1346799; calls by dose curve; also: nearly all actives have a fitted effect of over 45% in size; also: potency is read from the fitted curve at half-maximal effect)
Summary of the method: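 Cells (PR-UAS-bla HEK293T) are plated at 3,000/well in 2% charcoal-stripped FBS medium, rested 6 hr, dosed and incubated 16 hr at 37C. CellTiter-Glo is then added and luminescence measured after 30 min at room temperature.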

[6] = qHTS assay to identify small molecule antagonists of the TGF-beta/Smad signaling pathway - cell viability counter screen (AID 1346824); also: nearly all actives have a fitted effect of over 50% in size
Summary of the method: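 SBE-bla HEK 293T cells, incubated overnight, then compound plus 0.25 ng/mL TGF-beta1 (stock added) for 5 hr at 37 C. Viability was read in the same wells by CellTiter-Glo luminescence after 30 min at room temperature.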

[7] = qHTS assay to identify small molecule agonists of the TGF-beta/Smad signaling pathway (AID 1346859; active = well fitted activation curve with a large enough effect in the signal ratio in the repeat runs, not every such curve was filed as active; the % refers to the signal ratio; also: series mostly up to about 77 µM)
Summary of the method: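 Reporter line: HEK 293T with stably integrated SBE-controlled beta-lactamase. Compound exposure lasts 5 hr at 37 C and 5% CO2; substrate loading follows for 2 hr at room temperature, with emission read at 460 and 530 nm.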

[8] = target: Thyrotropin-releasing hormone receptor (Homo sapiens) (UniProt P34981); test: qHTS assay to identify small molecule antagonists of the thyrotropin-releasing hormone receptor (TRHR) signaling pathway (AID 1346877; active = well fitted inhibition curve with a large enough effect in the repeat runs, not every such curve was filed as active; also: series mostly up to about 51 µM)
Chain of Thyrotropin-releasing hormone receptor (Homo sapiens) (P34981 whole entry, looked up): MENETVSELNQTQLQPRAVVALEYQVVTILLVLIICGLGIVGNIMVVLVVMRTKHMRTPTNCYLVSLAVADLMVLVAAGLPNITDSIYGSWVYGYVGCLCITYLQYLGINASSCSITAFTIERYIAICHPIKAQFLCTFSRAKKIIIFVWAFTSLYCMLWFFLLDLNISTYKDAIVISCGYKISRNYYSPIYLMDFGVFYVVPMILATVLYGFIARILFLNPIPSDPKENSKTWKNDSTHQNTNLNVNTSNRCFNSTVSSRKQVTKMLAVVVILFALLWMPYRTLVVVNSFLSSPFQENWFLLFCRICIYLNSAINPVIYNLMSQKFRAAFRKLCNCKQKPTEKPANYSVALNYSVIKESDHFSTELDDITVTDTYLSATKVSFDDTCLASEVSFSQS
Summary of the method: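 Following an 18 h incubation at 37 °C and a 2 h calcium dye load, TRHR-HEK293 cells were exposed to compound (5 min, room temperature) and challenged with TRH, 1 nM final.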

[9] = target: Thyrotropin-releasing hormone receptor (Homo sapiens) (UniProt P34981); test: qHTS assay to identify small molecule agonists of the thyrotropin-releasing hormone receptor (TRHR) signaling pathway (AID 1346891; calls by dose curve;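 also: HEK293 cells expressing TRHR with calcium dye readout; series mostly up to about 58 µM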)
Summary of the method: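 Cells: TRHR-Hek293, seeded and incubated 18 h. Dye loading: 2 h at 37 °C. Compound added from DMSO stock by pin tool. Read-out: kinetic calcium fluorescence over 3 min.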

[10] = Caspase-3/7 induction in HepG2 cells by small molecules, qHTS assay (AID 1346978); also: nearly all actives have a fitted effect of over 15% in size
Summary of the method: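 Wild-type HepG2 cells, 2,000/well, settled 5 hr at 37 C and 5% CO2, then compound-treated for 17 hr; caspase-3/7 activity read by luminescent Caspase-Glo 3/7 after 30 min at room temperature.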

[11] = Caspase-3/7 induction in CHO-K1 cells by small molecules, qHTS cell viability counter screen (AID 1346979); also: nearly all actives have a fitted effect of over 35% in size; also: potency is read from the fitted curve at half-maximal effect
Summary of the method: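 Cytotoxicity counter screen run in parallel with the caspase-3/7 assay: CHO-K1 cells, 16hr compound treatment at 37C, then CellTiter-Fluor for 1hr before fluorescence reading.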

[12] = Caspase-3/7 induction in CHO-K1 cells by small molecules, qHTS assay (AID 1346980); also: nearly all actives have a fitted effect of over 15% in size
Summary of the method: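 Wild-type CHO-K1 cells exposed to compounds for 17hr at 37 C, 5% CO2. Caspase-3/7 activity then measured by Caspase-Glo 3/7 luminescence after 30min at room temperature.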

[13] = Caspase-3/7 induction in HepG2 cells by small molecules, qHTS cell viability counter screen (AID 1346981); also: series mostly up to about 92 µM; nearly all actives have a fitted effect of over 30% in size
Summary of the method: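 Viability determined by CellTiter-Fluor fluorescence in HepG2 wells also used for the luminescent Caspase-Glo 3/7 read. Compounds were present for 16 hr at 37 C, 5% CO2 before reagent addition.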

[14] = target: Nuclear receptor subfamily 1 group I member 2 (Homo sapiens) (UniProt O75469); test: Human pregnane X receptor (PXR) small molecule agonists, qHTS assay (AID 1346982); also: nearly all actives have a fitted effect of over 35% in size; also: potency is read from the fitted curve at half-maximal effect
Chain of Nuclear receptor subfamily 1 group I member 2 (Homo sapiens) (O75469 whole entry, looked up): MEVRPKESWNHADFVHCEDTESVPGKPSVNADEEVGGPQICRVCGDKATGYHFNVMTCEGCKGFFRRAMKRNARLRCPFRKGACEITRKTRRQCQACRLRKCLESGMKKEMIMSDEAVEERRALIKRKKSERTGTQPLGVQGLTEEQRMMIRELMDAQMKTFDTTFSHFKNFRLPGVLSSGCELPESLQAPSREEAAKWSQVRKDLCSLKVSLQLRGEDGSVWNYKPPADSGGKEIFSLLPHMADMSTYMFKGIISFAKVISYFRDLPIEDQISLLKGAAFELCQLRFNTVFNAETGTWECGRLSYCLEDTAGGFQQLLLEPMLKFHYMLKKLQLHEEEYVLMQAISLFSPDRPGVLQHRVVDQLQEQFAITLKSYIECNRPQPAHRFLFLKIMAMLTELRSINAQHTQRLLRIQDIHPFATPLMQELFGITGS
Summary of the method: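 Compound-induced hPXR transactivation of a CYP3A4 luciferase reporter was scored in HepG2 PXR-Luc cells over 24 hr at 37 C, 5% CO2, by luminescence.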

[15] = target: Cytochrome P450 2D6 (Homo sapiens) (UniProt P10635); test: Cytochrome P450 Family 2 Subfamily D Member 6 (CYP2D6) small molecule antagonists: luciferase reporter qHTS assay (AID 1671196); also: series mostly up to about 120 µM; nearly all actives have a fitted effect of over 50% in size
Chain of Cytochrome P450 2D6 (Homo sapiens) (P10635 whole entry, looked up): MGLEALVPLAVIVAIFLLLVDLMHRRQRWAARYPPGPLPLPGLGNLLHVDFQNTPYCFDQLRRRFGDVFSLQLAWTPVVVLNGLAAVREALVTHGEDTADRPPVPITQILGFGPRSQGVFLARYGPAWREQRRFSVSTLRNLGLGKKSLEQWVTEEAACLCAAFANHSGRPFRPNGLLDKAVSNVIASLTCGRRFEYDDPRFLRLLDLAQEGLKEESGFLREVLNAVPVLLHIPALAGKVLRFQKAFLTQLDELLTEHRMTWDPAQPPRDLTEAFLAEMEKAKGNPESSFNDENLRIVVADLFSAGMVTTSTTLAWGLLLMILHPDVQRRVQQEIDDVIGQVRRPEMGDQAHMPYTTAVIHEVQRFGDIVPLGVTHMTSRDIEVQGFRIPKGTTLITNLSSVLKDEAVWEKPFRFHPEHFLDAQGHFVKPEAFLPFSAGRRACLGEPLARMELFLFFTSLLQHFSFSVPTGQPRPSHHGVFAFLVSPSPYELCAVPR
Summary of the method: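 Each well received CYP2D6 with its proluciferin substrate and chemical, sat 10 min, then got NADPH regeneration solution for 1 h at room temperature. Luminescence in RLU served as the activity measure.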

[16] = target: Cytochrome P450 2C19 (Homo sapiens) (UniProt P33261); test: Cytochrome P450 Family 2 Subfamily C Member 19 (CYP2C19) small molecule antagonists: luciferase reporter qHTS assay (AID 1671197); also: nearly all actives have a fitted effect of over 65% in size; also: potency is read from the fitted curve at half-maximal effect
Chain of Cytochrome P450 2C19 (Homo sapiens) (P33261 whole entry, looked up): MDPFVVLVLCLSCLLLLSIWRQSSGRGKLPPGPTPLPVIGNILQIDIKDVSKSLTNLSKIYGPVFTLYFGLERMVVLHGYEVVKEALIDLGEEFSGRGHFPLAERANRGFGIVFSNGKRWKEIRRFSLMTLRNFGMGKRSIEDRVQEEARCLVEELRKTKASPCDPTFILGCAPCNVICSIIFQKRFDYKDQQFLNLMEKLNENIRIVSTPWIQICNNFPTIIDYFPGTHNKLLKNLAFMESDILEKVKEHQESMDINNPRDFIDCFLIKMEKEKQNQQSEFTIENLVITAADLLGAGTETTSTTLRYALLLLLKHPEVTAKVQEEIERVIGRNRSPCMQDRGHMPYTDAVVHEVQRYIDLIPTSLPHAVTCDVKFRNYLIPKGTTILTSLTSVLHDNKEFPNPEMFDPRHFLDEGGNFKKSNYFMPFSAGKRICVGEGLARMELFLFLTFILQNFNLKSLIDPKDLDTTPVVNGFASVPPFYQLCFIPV
Summary of the method: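 First, compounds are pinned into enzyme-substrate mix and held 10 min at room temperature. Second, NADPH regeneration solution is added and plates incubate 1 h at 37C. Third, detection reagent is added and luminescence read after 20 min.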

[17] = qHTS assay to identify small molecule agonists of the TGF-beta/Smad signaling pathway - cell viability counter screen (AID 1346829); also: nearly all actives have a fitted effect of over 45% in size; also: potency is read from the fitted curve at half-maximal effect
Summary of the method: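 HEK 293T SBE-bla line, 5 hr compound exposure at 37 C, multiplexed CellTiter-Glo viability read by luminescence.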

[18] = target: Nuclear receptor subfamily 1 group I member 2 (Rattus norvegicus) (UniProt Q9R1A7); test: Rat pregnane X receptor (rPXR) activation by small molecules, qHTS assay (AID 1346983); details: rPXR luciferase reporter cells, One-Glo luminescence, 24 h; stronger effect = higher value; also: nearly all actives have a fitted effect of over 20% in size
Chain of Nuclear receptor subfamily 1 group I member 2 (Rattus norvegicus) (Q9R1A7 whole entry, looked up): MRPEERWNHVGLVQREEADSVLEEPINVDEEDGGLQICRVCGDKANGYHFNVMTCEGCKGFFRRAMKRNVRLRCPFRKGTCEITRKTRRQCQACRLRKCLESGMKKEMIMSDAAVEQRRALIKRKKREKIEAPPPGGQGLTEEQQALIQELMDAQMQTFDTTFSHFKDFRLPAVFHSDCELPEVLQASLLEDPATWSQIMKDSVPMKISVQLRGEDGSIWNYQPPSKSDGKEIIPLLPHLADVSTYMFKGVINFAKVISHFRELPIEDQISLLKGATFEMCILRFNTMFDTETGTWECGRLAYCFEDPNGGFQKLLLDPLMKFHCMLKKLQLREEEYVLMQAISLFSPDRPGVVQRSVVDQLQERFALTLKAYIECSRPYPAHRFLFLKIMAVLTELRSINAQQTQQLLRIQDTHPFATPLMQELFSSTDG
Summary of the method: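 Cell-based rPXR activation assay: rPXR cells, 2,000 per well, rested 5hr at 37 C, then exposed to compounds in DMSO for 24 hr at 37 C. Luciferase activity read by One-Glo luminescence after 30 min at room temperature.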

[19] = target: Nuclear receptor subfamily 1 group I member 2 (Homo sapiens) (UniProt O75469); test: CYP3A4 induction through human pregnane X receptor (PXR) by small molecules, qHTS assay (AID 1346984); also: nearly all actives have a fitted effect of over 40% in size
Summary of the method: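 Readings come from a luciferase reporter: DPX-2 cells, which are HepG2 cotransfected with PXR and a CYP3A4-promoter construct, were exposed to test compounds for 24 h at 37C before One-Glo detection.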

[20] = Human pregnane X receptor (PXR) small molecule agonists, qHTS cell viability counter screen (AID 1346977); also: nearly all actives have a fitted effect of over 50% in size; also: potency is read from the fitted curve at half-maximal effect
Summary of the method: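 Cytotoxicity counter screen run in the same wells as the PXR luciferase assay, using PXR-Luc HepG2 cells in charcoal-stripped serum medium. Viability: CellTiter-Fluor fluorescence after 24hr compound treatment.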

Structure (SMILES) | Potency [1] | Potency [2] | outcome [3] | Potency [4] | Potency [5] | outcome [6] | outcome [7] | outcome [8] | outcome [9] | Potency [10] | Potency [11] | outcome [12] | Potency [13] | Potency [14] | Potency [15] | Potency [16] | Potency [17] | max activation [18] | outcome [19] | Potency [20]
CC(=O)NS(=O)(=O)c1ccc(N)cc1 | inactive | inactive | inactive | inactive | inactive | inactive | inactive | inactive | inactive | inactive | inactive | inactive | inactive | inactive | inactive | inactive | – | – | – | –
c1ccc2[nH]ccc2c1 | 60.1 µM (active) and inactive | – | – | – | 26.9 µM (active) and inactive | inactive | inactive | inactive | inactive | inactive | 6.01 µM (active) and inactive | inactive | inactive | inactive | inactive | 49.4 µM (active) and inactive | 42.9 µM (active) and inactive | -4.01% (inactive) | inactive | –
O=C(O)CS | inactive | – | – | inactive | inactive | inactive | inactive | inactive | inactive | inactive | inactive and 61.6 µM (active) | inactive | inactive | – | inactive | inactive | – | – | – | inactive
CCC1(c2ccccc2)C(=O)NCNC1=O | inactive | inactive | inactive | inactive | inactive | inactive | inactive | – | – | inactive | inactive | inactive | inactive | – | inactive | inactive | – | – | – | inactive
Cn1c(=O)c2[nH]cnc2n(C)c1=O | inactive | inactive | inactive | inactive | inactive | inactive | inactive | inactive | inactive | inactive | inactive | inactive | inactive | – | inactive | inactive | – | – | – | –
NC(N)=O | inactive | inactive | inactive | inactive | inactive | inactive | inactive | – | – | inactive | 5.15 µM (active) and inactive | inactive | inactive | 9.16 µM (active) and inactive | inactive | inactive | – | -2.71% (inactive) | inactive | –
Cc1cn([C@H]2C[C@H](N=[N+]=[N-])[C@@H](CO)O2)c(=O)[nH]c1=O | inactive | inactive | inactive | inactive | inactive | inactive | inactive | – | – | inactive | 15.8 µM (active) and inactive | inactive | inactive | inactive | inactive | 41.1 µM (active) and 39.9 µM (active) and inactive | – | -3.59% (inactive) | inactive | 70.8 µM (active) and inactive
